# Screens (PubChem)
# MITF inh = MITF inhibitors, primary screen, biochemical, AlphaScreen, human | Microphthalmia-associated transcription factor (Homo sapiens), O75030 | AlphaScreen MITF homodimerization, bead proximity signal | inhibition, % at 2.6 µM | hit rate 0.91% among 650,000 | AID 1259374, 2018; in the data active means inhibition above about 50%;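 further: 0% = vehicle wells with protein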
# Target sequence (O75030 whole entry, looked up): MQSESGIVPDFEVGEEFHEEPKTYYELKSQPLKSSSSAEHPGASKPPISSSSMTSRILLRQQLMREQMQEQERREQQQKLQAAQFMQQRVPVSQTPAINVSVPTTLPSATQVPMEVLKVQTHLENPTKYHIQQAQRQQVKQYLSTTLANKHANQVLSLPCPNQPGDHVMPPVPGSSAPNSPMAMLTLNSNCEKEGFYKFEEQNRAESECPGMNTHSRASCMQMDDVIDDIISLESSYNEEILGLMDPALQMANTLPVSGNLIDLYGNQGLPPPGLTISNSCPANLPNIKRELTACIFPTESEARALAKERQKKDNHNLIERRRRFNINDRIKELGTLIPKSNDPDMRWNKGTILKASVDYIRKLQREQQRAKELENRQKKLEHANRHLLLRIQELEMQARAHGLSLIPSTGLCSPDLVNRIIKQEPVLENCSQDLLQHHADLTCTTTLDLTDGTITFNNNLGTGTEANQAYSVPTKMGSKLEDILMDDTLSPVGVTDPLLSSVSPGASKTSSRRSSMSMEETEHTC
# FBW7 act = FBW7 E3 ligase activators, primary screen, biochemical, AlphaScreen, human | hit rate 0.13% among 650,000 | normalized activity (activation), % at 26.1 µM | F-box/WD repeat-containing protein 7 (Homo sapiens), Q969H0 | AlphaScreen FBW7–phospho-cyclin E peptide binding, activator screen | AID 1259310, 2017; in the data active means normalized activity above about 1.9%;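 further: purified mutant Fbw7 with reduced substrate affinity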
# GPR151 activ = activators of human GPR151, primary screen, cell-based, PathHunter beta-arrestin, luminescence; hit rate 1% among 650,000; activation, % at 11.2 µM; PathHunter beta-arrestin GPR151 cells; G-protein coupled receptor 151 (Homo sapiens), Q8TDV0; AID 1508602, 2020; in the data active means activation above about 4.9%;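 further: 0% = median of compound wells and 100% = cells with positive control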
# TEAD-YAP block = TEAD-YAP interaction inhibition, primary screen, TEAD-YAP interaction inhibitor project, luminescence, HEK-TIYL cells. TEAD-Gal4/YAP UAS-luciferase luminescence. inhibition, % at 9.12 µM. hit rate 1.4% among 640,000; in the data active means inhibition above about 32%;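 further: 0% = median of test compound wells and 100% = reference inhibitor wells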
# MITF inh conf = MITF inhibitors, retest of hits, confirmation, biochemical, AlphaScreen, triplicate; shares compounds with MITF inh; AlphaScreen MITF homodimerization, biotin/His-MITF beads; inhibition, % at 2.6 µM; hit rate 16% among 4,700; AID 1259372, 2018;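 active means inhibition above a cutoff derived from the DMSO control wells, cut at about 28% in these data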;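 further: 0% = MITF dimer wells with DMSO only; inhibitors lower the bead chemiluminescence by keeping MITF from dimerizing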
# AlphaScreen DR = AlphaScreen optical interference compounds, dose response, counter-screen, biochemical, HTS; shares compounds with MITF inh; AlphaScreen optical interference counterscreen, cell-free; hit rate 6% among 480; IC50, µM; call rule not given here
# AlphaScreen intf2 = AlphaScreen optical interference compounds, counter-screen for MITF inhibitor project, biochemical, triplicate. shares compounds with MITF inh. LysRS AlphaScreen counterscreen, signal interference. inhibition, % at 2.6 µM. hit rate 7.6% among 4,700;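 active means inhibition above a cutoff derived from the DMSO control wells, cut at about 30% in these data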
# Starred values were filed as active, the others as inactive; / = no result given. Hits are enriched below; roughly 3.5% of the tested compounds scored in any of these assays.
SMILES,MITF inh,FBW7 act,GPR151 activ,TEAD-YAP block,MITF inh conf,AlphaScreen intf2,others
CCCN1CCC(N2CCN(S(=O)(=O)c3ccccc3[N+](=O)[O-])CC2)CC1,84.4*,-0.4,-1.6,2.7,12.0,12.0,
Cc1cc(OCCCCN2CCCC2)ccc1[N+](=O)[O-],81.6*,0.1,-0.7,-3.3,24.2,1.4,
Cc1sc2ncnc(NCC(c3ccco3)N(C)C)c2c1C (stereo not given),61.7*,0.2,-1.1,-9.2,13.0,13.6,
O=C(Nc1cccc(Cl)c1)c1cc(-c2cccs2)on1,14.7,0.1,-0.1,-17.3,/,/,
NS(=O)(=O)c1ccc(CNc2ccc3ncc(-c4ccc(CO)cc4)n3n2)cc1,-5.2,0.2,-0.2,4.5,/,/,
CC(C(=O)NCc1ccco1)N1CCN(C)CC1 (stereo not given),-2.9,0.2,2.0,6.1,/,/,
O=C1C2C3C=CC(C3)C2C(=O)N1c1ccc2c(c1)CCC2 (stereo not given),79.4*,0.1,0.3,-4.6,4.5,11.7,
COC(=O)c1cnn2c(C)c(Cc3cc(C)ccc3C)c(C)nc12,5.6,-0.1,0.9,-0.8,/,/,
CCNc1nc(Nc2ccc3c(c2)OCO3)c2[nH]cnc2n1,-1.7,-0.1,-0.8,0.7,/,/,
Cc1cccc(OCC(=O)Nc2cc(C)c(C)cc2O)c1,98.0*,-0.1,-0.5,-2.5,-12.4,3.2,
CCCCC[C@H](O)/C=C/[C@H]1C=CC(=O)[C@@H]1C/C=C\CCCC(=O)O,-2.9,/,1.1,/,/,/,
CCN(CC)CCS(=O)(=O)CCC(=O)NCNC(=O)CCS(=O)(=O)CCN(CC)CC,17.2,0.1,0.8,-2.7,/,/,
COc1ccc(CCNC(C)CC(=O)Nc2ccccc2)cc1 (stereo not given),56.4*,0.0,0.1,1.8,12.4,10.9,
COc1ccccc1Oc1ccc(C(F)(F)F)cc1NC(=O)Cn1nc([N+](=O)[O-])cc1C,7.9,0.2,0.9,23.2,/,/,
O=C(CN1CCN(Cc2cn3ccccc3n2)CC1)c1ccco1,53.5*,-0.5,1.3,0.9,10.7,18.3,
O=C1CCC/C(=N\NC(=O)c2cc(-c3ccncc3)nc3ccccc23)C1,-4.6,0.1,2.1,26.3,/,/,
Cc1cccc(CNC(=O)C2CC23CCN(C(=O)c2ccc4[nH]ccc4c2)CC3)n1 (stereo not given),-4.1,0.1,-1.0,7.7,/,/,
CC1CN(CCC(=O)N2CCC(C(=O)N3CCOCC3)CC2)Cc2cc(Cl)ccc2O1 (stereo not given),7.8,0.1,1.0,-0.1,/,/,
Cc1ccc(C(=O)Nc2ccc(S(=O)(=O)N3CCCCC3c3cccnc3)cc2)cc1 (stereo not given),-16.6,-0.1,-1.1,12.5,/,/,
Nc1ncnc(Nc2cccc(Cl)c2)c1[N+](=O)[O-],7.0,-0.1,4.0,3.1,/,/,
O=C1N[C@@H](CSCc2ccccc2)C(=O)N2CCN(C(=O)NC3CCCCC3)C[C@H]12,64.9*,-0.3,4.0,9.2,71.9*,-3.6,AlphaScreen DR=>6.48
Fc1ccc(CN2CCN(C3CC4CCC3C4)CC2)cc1 (stereo not given),79.4*,-0.1,0.5,-10.3,2.1,0.2,
Cc1ccc(CN2CCN(C(=O)c3ccncc3)CC2)cc1,65.2*,-0.5,2.7,1.1,-0.9,-4.3,
COc1ccc(CN2CCC(N3CC(C)OC(C)C3)CC2)cc1 (stereo not given),87.0*,0.0,-1.2,0.9,-4.1,0.4,
COc1ccc(CN2CCN(C3CCC(c4ccccc4)CC3)CC2)c(OC)c1 (stereo not given),58.3*,0.3,-1.8,-1.1,16.1,18.9,
SMILES,MITF inh,FBW7 act,GPR151 activ,TEAD-YAP block,MITF inh conf,AlphaScreen intf2,others
CCOc1cc(C=O)ccc1OCCN1CCOCC1,8.7,0.2,-1.3,9.9,/,/,
O=C(CSc1ccc(-c2ccncc2)nn1)Nc1ccccc1F,3.9,0.0,-2.5,-8.1,/,/,
Cc1ccc(NS(=O)(=O)c2ccc(CN3C(=O)c4cccnc4C3=O)s2)cc1C,4.3,-0.4,-1.9,1.0,/,/,
COc1ccc(OC)c(CN2CCN(Cc3ccccc3C(F)(F)F)CC2)c1,71.3*,-0.2,-1.0,-1.4,8.5,-4.9,
CCC[C@@H]1NC(=O)[C@H]2CN(C(=O)NC3CCCCC3)CCN2C1=O,76.7*,0.1,0.7,4.9,71.1*,-10.1,AlphaScreen DR=>6.48
CC(NCCCN(C)C)C(=O)NCc1ccco1 (stereo not given),56.8*,-0.3,0.9,-12.5,7.1,9.3,
Cc1ccc(-c2cnc(NCc3cccc([N+](=O)[O-])c3)n2C)cc1,65.0*,0.0,-0.1,6.9,-2.3,-2.3,
COc1cccc(CN2CCN(C3CCCC3)CC2)c1OC,61.1*,-0.2,0.1,8.2,4.0,17.8,
CCC(=O)NCCc1c[nH]c2ccc(OC)cc12,9.3,0.0,-0.8,5.9,/,/,
O=[N+]([O-])c1ccccc1S(=O)(=O)N1CCN(Cc2ccncc2)CC1,75.9*,-0.2,0.2,-2.6,9.8,14.8,
COc1ccc(/C=C/c2nc3ccccc3s2)cc1S(=O)(=O)N1CCOCC1,5.8,0.1,0.0,-8.8,/,/,
CC1CCCC(N2CCN(Cc3ccc([N+](=O)[O-])cc3)CC2)C1 (stereo not given),93.8*,-0.2,-0.6,-13.7,-5.7,-2.2,
O=C(NCCOc1ccccc1)c1cccc(Nc2ccncn2)c1,81.2*,-0.1,0.6,-55.2,-1.1,3.2,
CCOC(=O)c1c(-c2ccc(C)cc2)csc1NC(=O)CCN1CCN(CC)CC1,52.6*,0.0,-0.4,-3.6,4.3,2.8,
COc1ccc(Cl)cc1C(=O)Nc1cc(-c2nc3ccc(C)cc3o2)ccc1C,-2.1,0.1,-0.4,-75.9,/,/,
Fc1cccc(Nc2nc3nonc3nc2Nc2cccc(F)c2)c1,-5.3,-0.2,0.3,23.8,/,/,
CC(C)c1ccc(NC(=O)Cn2c(=O)n(CC3CCCO3)c(=O)c3ccccc32)cc1 (stereo not given),-16.2,0.1,1.0,-10.6,/,/,
CC1(C)Cc2c(cnn2-c2ccc(Cl)cc2)-c2nc3ccccc3nc21,15.3,-0.1,0.0,-1.3,/,/,
Cc1ccccc1NC(=S)NCC(c1cccnc1)N1CCOCC1 (stereo not given),4.2,0.2,0.3,-8.1,/,/,
COc1ccc(C(=O)CSc2nnc(-c3ccc4c(c3)OCO4)o2)cc1OC,85.7*,0.1,-0.3,1.1,-21.1,-5.7,
O=C1CS(=O)(=O)C(c2ccccc2)N1c1ccccc1 (stereo not given),72.0*,0.2,3.1,-2.2,-1.6,-1.2,
Cc1nc(NCC2CC2)sc1-c1ccn(CCN2CCOCC2)n1,-7.0,-0.1,-0.2,-4.6,/,/,
